This note sets out measurements from PubChem BioAssay (EPA / NIEHS).

The structures appear in SMILES notation. Where “and” joins values, the source holds several entries; their conditions need not be identical. Equal entries are not always repeated. Results filed as inconclusive are left out. Where a structure was tested more than once in an assay, its records may differ in their call. Calls of active or inactive are those of the source. The calls were made as follows: active = hit-call score of the fitted dose curve at least 0.9, where 1 is the maximum; inconclusive = response in the unintended direction; inactive = score below 0.9.

A short description of assay [1]: TOX21_p53_BLA_p3_viability: Viability Assessment in the Tox21 HCT-116 p53 Agonism Beta-lactamase Assay, Phase 3 (AID 2283593).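 Also: cells exposed to compound for 16 h before reading.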 In outline:
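HCT-116 cells (4000/well) rested 5 h at 37C, then got DMSO compounds by pin tool (217-fold dilution) for 16 h at 37C, 5% CO2. After the bla read, CellTiter-Glo was added and luminescence read at 30 min, room temperature.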

Assay [2] addresses Cellular tumor antigen p53 (Homo sapiens) (UniProt P04637). In words: TOX21_p53_BLA_p3_ratio: Tox21 HCT-116 p53 Agonism Beta-lactamase Assay, Ratio, Phase 3 (AID 2283596). The essentials: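 Cells were seeded at 4000/well, rested 5 h at 37C, then dosed with DMSO compound solutions (217-fold dilution) for 16 h. CCF4-AM substrate was loaded for 2 h at room temperature, and the 460/530 nm emission ratio was fitted for gain of signal versus DMSO.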

Assay [3] is described as follows: TOX21_p53_BLA_p4_viability: Viability Assessment in the Tox21 HCT-116 p53 Agonism Beta-lactamase Assay, Phase 4 (AID 2283597).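 Also: hits lower the luminescence signal meaning cytotoxicity.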 In outline: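 Readout: ATP luminescence (CellTiter-Glo), measured 30 min after reagent addition at RT. The reagent followed a 2 h CCF4-AM incubation, and the cells had been exposed to compound for 16 h at 37C.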
Assay [4] is described as follows: TOX21_p53_BLA_p5_viability: Viability Assessment in the Tox21 HCT-116 p53 Agonism Beta-lactamase Assay, Phase 5 (AID 2283600). In outline: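 Workflow: seed 4000 cells per well, wait 5 h, add compounds (DMSO, 217-fold dilution), incubate 16 h, load CCF4-AM 2 h, add CellTiter-Glo, read luminescence after 30 min.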
Assay [5] deals with Cellular tumor antigen p53 (Homo sapiens) (UniProt P04637). In words: TOX21_p53_BLA_p4_ratio: Tox21 HCT-116 p53 Agonism Beta-lactamase Assay, Ratio, Phase 4 (AID 2283601). The essentials:
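HCT116 cells carrying an inducible beta-lactamase reporter were plated at 4000 cells/well, rested 5 h, then exposed to compounds in DMSO (217-fold dilution) for 16 h at 37C. CCF4-AM substrate was loaded 2 h at room temperature; 460/530 nm emission ratio scored gain-of-signal versus DMSO.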

Assay [6] is described as follows: Tanguay_ZF_120hpf_MORT_legacy: (Legacy) Oregon State University Tanguay Lab 120 Hour Post-fertilization zebrafish Assay for Mortality (AID 2283633).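 As to AC50: fitted as increase in binary mortality versus DMSO negative control.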 In outline:
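5D WT zebrafish, chorion removed 4 hpf; 1 embryo/well from 6 hpf; static exposure to 120 hpf, 28C, dark, sealed. Final DMSO 0.64%. Readout: binary mortality, brightfield, 24 + 120 hpf; DMSO as negative control.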

The nature of assay [7]: Tanguay_ZF_120hpf_AXIS_legacy: (Legacy) Oregon State University Tanguay Lab 120 Hour Post-fertilization zebrafish Assay for Body Axis Malformation (AID 2283635).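 As to AC50: potency for an increased fraction of larvae scored with body axis malformation.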 In outline: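 Chorion is removed with pronase at 4 hpf, then single 6 hpf embryos are dosed (final DMSO 0.64%) and held statically at 28C in sealed, foil-covered plates. At 120 hpf body axis malformation is recorded as present or absent.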

Assay [8] in a line: Tanguay_ZF_120hpf_EYE_legacy: (Legacy) Oregon State University Tanguay Lab 120 Hour Post-fertilization zebrafish Assay for Eye Malformation (AID 2283636). The essentials: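 Static waterborne exposure of dechorionated zebrafish embryos (strain Tropical 5D), 6 to 120 hpf, sealed plates at 28C, 0.64% DMSO vehicle. Eye malformation is scored as a binary endpoint, with gain of signal analysed relative to DMSO.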

A short description of assay [9]: Tanguay_ZF_120hpf_OTIC_legacy: (Legacy) Oregon State University Tanguay Lab 120 Hour Post-fertilization zebrafish Assay for Otic Vesicle Malformation (AID 2283639). The essentials:
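Brightfield scoring at 120 hpf, binary present/absent; DMSO negative control, 5uM trimethyltin chloride positive control. Static exposure at 28C, final DMSO 0.64% (vol/vol). Dead embryos not scored for malformation.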

Assay [10] is described as follows: Tanguay_ZF_120hpf_PE_legacy: (Legacy) Oregon State University Tanguay Lab 120 Hour Post-fertilization zebrafish Assay for Pericardial Edema (AID 2283640).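 As to AC50: potency for increased incidence of pericardial edema versus DMSO baseline.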 The essentials: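 Embryos from wild-type 5D adults were staged, then dosed in 0.64% DMSO. They were kept sealed in the dark at 28C until 120 hpf. Pericardial edema was then recorded as present or absent.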
Assay [11] is described as follows: Tanguay_ZF_120hpf_CFIN_legacy: (Legacy) Oregon State University Tanguay Lab 120 Hour Post-fertilization zebrafish Assay for Caudal Fin Malformation (AID 2283649). In outline:
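Binary presence or absence of caudal fin malformation at 120 hpf, read by brightfield microscopy, with DMSO as baseline. Larvae came from 5D wild-type embryos exposed statically from 6 hpf at 28C after pronase dechorionation.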

A short description of assay [12]: Tanguay_ZF_120hpf_PIG_legacy: (Legacy) Oregon State University Tanguay Lab 120 Hour Post-fertilization zebrafish Assay for Pigmentation Malformation (AID 2283650). The essentials: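 Endpoint is incidence of abnormal pigmentation at 120 hpf in dechorionated 5D zebrafish exposed singly from 6 hpf at 28C, DMSO vehicle at 0.64%. Embryos dying by 24 or 120 hpf are excluded from scoring.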

Assay [13] in a line: Tanguay_ZF_120hpf_CIRC_legacy: (Legacy) Oregon State University Tanguay Lab 120 Hour Post-fertilization zebrafish Assay for Circulatory Malformation (AID 2283651). In outline: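 Static exposure, 6–120 hpf, 28C, sealed and dark; one dechorionated 5D embryo/well; DMSO 0.64% v/v final. Binary circulation endpoint by brightfield; dead embryos not scored.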
For assay [14], the target named is Cellular tumor antigen p53 (Homo sapiens) (UniProt P04637). The assay is described as follows: TOX21_p53_BLA_p5_ratio: Tox21 HCT-116 p53 Agonism Beta-lactamase Assay, Ratio, Phase 5 (AID 2283599). The essentials: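 HCT-116 cells carrying a p53-inducible beta-lactamase reporter were seeded at 4000 cells/well and dosed after 5 h with compound in DMSO (217-fold dilution). After 16 h at 37C, CCF4-AM substrate was added for 2 h, and the 460/530 nm emission ratio was scored as gain-of-signal versus DMSO.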

Assay [15] is described as follows: Tanguay_ZF_120hpf_YSE_legacy: (Legacy) Oregon State University Tanguay Lab 120 Hour Post-fertilization zebrafish Assay for Yolk Sac Edema (AID 2283634).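 As to AC50: actives raise the incidence of yolk sac edema above the DMSO baseline.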 In outline: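 Dechorionate (pronase, 4 hpf) → place one 6 hpf embryo per well → static compound exposure, sealed and foil-covered, 28C, to 120 hpf → record yolk sac edema as present or absent. Final DMSO 0.64%.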

Assay [16] is described as follows: Tanguay_ZF_120hpf_SNOU_legacy: (Legacy) Oregon State University Tanguay Lab 120 Hour Post-fertilization zebrafish Assay for Snout Malformation (AID 2283637). The essentials:
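Dechorionated zebrafish, individually housed from 6 hpf in covered, sealed wells at 28C with 0.64% DMSO vehicle, were examined at 120 hpf for snout malformation. Responses were binary and analysed positive-direction relative to DMSO.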

A short description of assay [17]: Tanguay_ZF_120hpf_JAW_legacy: (Legacy) Oregon State University Tanguay Lab 120 Hour Post-fertilization zebrafish Assay for Jaw Malformation (AID 2283638).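 As to AC50: active means more embryos with jaw malformation than DMSO controls.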 In outline: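 Steps: dechorionate 4 hpf embryos (pronase); plate 1/well at 6 hpf; add test chemical, 0.64% DMSO final; seal, cover, hold at 28C statically to 120 hpf; score jaw defect presence/absence microscopically. Dead embryos not scored.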

The nature of assay [18]: Tanguay_ZF_120hpf_BRAI_legacy: (Legacy) Oregon State University Tanguay Lab 120 Hour Post-fertilization zebrafish Assay for Brain Malformation (AID 2283641). In outline: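 Wild-type 5D larvae, static waterborne exposure to 120 hpf, 28C, 0.64% v/v DMSO. Brightfield scoring of brain defects, binary; dead embryos excluded. Positive ctrl 5uM trimethyltin chloride.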
Assay [19] in a line: Tanguay_ZF_120hpf_PFIN_legacy: (Legacy) Oregon State University Tanguay Lab 120 Hour Post-fertilization zebrafish Assay for Pectoral Fin Malformation (AID 2283648).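 Also: each larva judged yes or no for fin defect by brightfield with dead larvae skipped.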 The essentials:
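Scoring of pectoral fin malformation was binary, made at 120 hpf on larvae exposed statically from 6 hpf after enzymatic chorion removal. Activity was fitted upward relative to DMSO controls at 0.64% (vol/vol).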

Assay [20] can be described thus: Tanguay_ZF_120hpf_SOMI_legacy: (Legacy) Oregon State University Tanguay Lab 120 Hour Post-fertilization zebrafish Assay for Somite Malformation (AID 2283647). The essentials: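 Read-out: presence or absence of somite malformation in 120 hpf larvae, gain-of-signal relative to DMSO baseline. Embryos lacked chorion (pronase, 4 hpf) and were exposed statically from 6 hpf at 28C; dead larvae not scored.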

Sequence of Cellular tumor antigen p53 (Homo sapiens) (P04637 whole entry, looked up): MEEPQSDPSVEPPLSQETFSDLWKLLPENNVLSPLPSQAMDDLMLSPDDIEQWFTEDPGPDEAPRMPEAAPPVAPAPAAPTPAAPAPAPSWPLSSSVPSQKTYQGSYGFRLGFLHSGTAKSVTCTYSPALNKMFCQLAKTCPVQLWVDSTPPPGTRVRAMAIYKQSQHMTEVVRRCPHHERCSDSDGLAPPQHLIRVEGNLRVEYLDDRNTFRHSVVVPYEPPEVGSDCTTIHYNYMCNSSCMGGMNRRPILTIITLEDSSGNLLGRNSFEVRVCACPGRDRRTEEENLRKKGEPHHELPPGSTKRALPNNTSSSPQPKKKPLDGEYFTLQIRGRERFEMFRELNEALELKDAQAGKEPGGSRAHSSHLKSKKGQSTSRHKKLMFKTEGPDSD

Broadly, the AC50 is the midpoint of the concentration-response curve, whichever way the signal moves. On to `CC(C)(c1ccccc1)c1ccc(O)cc1`, for which the call in assay [1], in [2], in [4], in [7], in assay [8] and in assay [9] was inactive. Also, the compound was called inactive in assay [10], in [11], in assay [12] and in assay [13]. Besides, the AC50 in assay [3] was 71 µM (active) and 65.8 µM (active); in assay [5], 81.7 µM (active) and 70.4 µM (active); in assay [6] it was 19.1 µM (active).

As for `CCC(C)(c1ccc(O)cc1)c1ccc(O)cc1`, the outcome in assay [1], in assay [3], in assay [14], in [4] and in assay [11] was inactive. Moreover, the AC50 is 86.3 µM (active) and 76.2 µM (active) in assay [2]; 77.1 µM (active) in assay [3]; 75.7 µM (active) in assay [14]; 84.6 µM (active) and 82.3 µM (active) in assay [5]; 41 µM (active) in assay [15]; 46.9 µM (active) in assay [7]. Also, the AC50 in assay [8] is 46.2 µM (active); in [16], 46.2 µM (active); in [17], 47.3 µM (active); in assay [10] it was 43.4 µM (active); in [18], 50.6 µM (active); in assay [19] it was 44.7 µM (active). The AC50 in assay [12] was 43.2 µM (active); in assay [13], 42.7 µM (active).

For the compound `ClC1=C(Cl)[C@]2(Cl)[C@@H]3[C@H]4C[C@H]([C@@H]5O[C@H]45)[C@@H]3[C@@]1(Cl)C2(Cl)Cl`, the call in assay [1], in assay [2], in assay [3], in assay [14], in assay [4] and in assay [5] was inactive. Further, the call in [8], in assay [16], in assay [17], in assay [9], in [19] and in assay [13] was inactive. Also, the AC50 in assay [15] was 72 µM (active); in assay [7], 45.4 µM (active); in assay [10] it was 39 µM (active); in [18], 66.7 µM (active); in assay [11], 66.1 µM (active).

For the compound `OCC(O)CO`, the call in [1], in [2], in [3], in [4] and in [5] was inactive.

`Clc1ccc(Cl)cc1`: the outcome in assay [1], in [2], in [3], in [4], in assay [5] and in assay [6] was inactive. Further, the compound was classed as inactive in [15], in assay [7], in assay [8], in assay [16], in [17] and in assay [9]. In addition, the compound was called inactive in assay [10], in [11], in [12] and in assay [13].

Regarding `Oc1c(Cl)c(Cl)c(Cl)c(Cl)c1Cl`, the call in [1], in assay [3], in assay [4], in assay [15], in [7] and in assay [8] was inactive. The compound was classed as inactive in assay [16], in [17], in assay [9], in [10], in assay [18] and in assay [20]. Also, the result in assay [19], in assay [11], in assay [12] and in [13] was inactive. The AC50 was 5.71 µM (active) and 1.86 µM (active) in assay [2]; 11.1 µM (active) and 2.43 µM (active) in assay [5].

As to `Oc1ccc(C(c2ccc(O)cc2)(C(F)(F)F)C(F)(F)F)cc1`, the AC50 in assay [1] was 82.1 µM (active); in assay [2] it was 54.2 µM (active); in assay [3], 63.7 µM (active) and 71.3 µM (active); in assay [4] it was 72.3 µM (active); in assay [5] it was 57.3 µM (active) and 69.7 µM (active); in [15], 57.4 µM (active). Besides, the AC50 was 58.3 µM (active) in assay [7]; 53.9 µM (active) in assay [8]; 53.8 µM (active) in assay [16]; 54.7 µM (active) in assay [17]; 51.7 µM (active) in assay [9]; 37.7 µM (active) in [10]. In addition, the AC50 in [19] is 53.3 µM (active); in [11] it was 54 µM (active); in [12] it was 56.9 µM (active). The call in [1], in assay [2], in [4], in [18] and in [13] was inactive.
